From PubChem BioAssay (NCATS)
Inconclusive results are not listed. Active and inactive are the calls of the source. Calls come from the whole dose curve; as a rule, active = well fitted cell-killing curve with a large enough effect; inconclusive = small, poorly fitted or top-dose-only effect; inactive = no such curve, though single readings can be large or run the other way.

test: qHTS of pediatric cancer cell lines to identify multiple opportunities for drug repurposing: Primary screen for A673 cells (AID 1347092); conditions: A673 Ewing sarcoma viability, CellTiter-Glo ATP luminescence, 48 h; series mostly up to 46 µM; note: nearly all actives have a fitted effect of over 45% in size
Method in brief: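 A673 cells (500-1,000 cells/well in growth media) were pre-incubated 5 h at 37 degrees C, then exposed to compounds for 48 h. Viability was read as CellTiter-Glo luminescence; concentration-response curves came directly from the primary screen.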
Potency is the fitted concentration of half-maximal effect.

Row | Structure (SMILES) | Potency
1 | O=C(Nc1nc2ccccc2n1CCN1CCOCC1)c1cccc([N+](=O)[O-])c1 | 3.72 µM (active)
2 | CNCc1ccc(-c2[nH]c3cc(F)cc4c3c2CCNC4=O)cc1 | 4.69 µM (active)
3 | C[C@@H]1CN(Cc2ccc(F)cc2)[C@@H](C)CN1C(=O)c1cc2c(C(=O)C(=O)N(C)C)cn(C)c2cc1Cl | 14.8 µM (active)
4 | CN(C)C(=O)c1ccc(S(=O)(=O)c2ccc(NC(=O)[C@@](C)(O)C(F)(F)F)c(Cl)c2)cc1 | 18.7 µM (active)
5 | Cc1ccc(NC(=O)c2cccc(C(C)(C)C#N)c2)cc1Nc1ccc2ncn(C)c(=O)c2c1 | 14.8 µM (active)
6 | Cc1ccc(-n2nc(C(C)(C)C)cc2NC(=O)Nc2ccc(OCCN3CCOCC3)c3ccccc23)cc1 | 4.69 µM (active)
7 | OC(CCN1CCCCC1)(c1ccccc1)C1CC2C=CC1C2 (configuration not stated) | inactive
8 | COCC(=O)NCC=Cc1ccc2ncnc(Nc3ccc(Oc4ccc(C)nc4)c(C)c3)c2c1 | 4.69 µM (active)
9 | Cc1cn[nH]c1 | inactive
10 | COc1ccc(C2=N[C@H](c3ccc(Cl)cc3)[C@H](c3ccc(Cl)cc3)N2C(=O)N2CCNC(=O)C2)c(OC(C)C)c1 | 14.8 µM (active)
11 | NC(=O)c1cnccn1 | inactive
12 | Cc1cc2c(C(C)C)c(O)c(O)c(C=O)c2c(O)c1-c1c(C)cc2c(C(C)C)c(O)c(O)c(C=O)c2c1O | 23.5 µM (active)
13 | C1COC(NC(C2CC2)C2CC2)=N1 | inactive
14 | OCCC#Cc1nc(-c2ccc(F)cc2)c(-c2ccncc2)n1CCCc1ccccc1 | 18.7 µM (active)
15 | Clc1cccc(Cl)c1NC1=NCCN1 | inactive
16 | N#CC[C@H](C1CCCC1)n1cc(-c2ncnc3[nH]ccc23)cn1 | 23.5 µM (active)
17 | Cc1ccccc1C(OCCN(C)C)c1ccccc1 (configuration not stated) | inactive
